Most compounds without a hit are left out; they make up all but 2.9% or so of the library.
DRD3 agonist – D3 dopamine receptor (human) agonism | P35462 | D3R DiscoveRx beta-arrestin cells, luminescence, 90 min | max activation, % | 410,000 compounds, 0.58% hits; in the data active means max activation above about 30%; further: 0% is about no effect
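Agonist-mode cell screen: cells plated at 1500/well and incubated overnight at 37 °C, then exposed to library compounds for 90 min at 37 °C. Detection reagent was added for 30–60 min at room temperature, and luminescence was read.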
TRPML1 inh – inhibitors of human TRPML1 channel; activity change, negative = inhibition, % (no concentration beside the values); 390,000 compounds, 0.02% hits; TRPML1-inducible cells, Ca2+ dye fluorescence, FDSS; stronger effect = lower value; inhibition of EC80 agonist-evoked calcium signal; Q9GZU1; in the data active means activity change below about -50%; inconclusive means between about -30% and that limit;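 further: stimulus is agonist 54-4 at its EC80 concentration; on the % scale 0 is the no-effect control and ±100 the full control effect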
Target sequence (Q9GZU1 whole entry, looked up): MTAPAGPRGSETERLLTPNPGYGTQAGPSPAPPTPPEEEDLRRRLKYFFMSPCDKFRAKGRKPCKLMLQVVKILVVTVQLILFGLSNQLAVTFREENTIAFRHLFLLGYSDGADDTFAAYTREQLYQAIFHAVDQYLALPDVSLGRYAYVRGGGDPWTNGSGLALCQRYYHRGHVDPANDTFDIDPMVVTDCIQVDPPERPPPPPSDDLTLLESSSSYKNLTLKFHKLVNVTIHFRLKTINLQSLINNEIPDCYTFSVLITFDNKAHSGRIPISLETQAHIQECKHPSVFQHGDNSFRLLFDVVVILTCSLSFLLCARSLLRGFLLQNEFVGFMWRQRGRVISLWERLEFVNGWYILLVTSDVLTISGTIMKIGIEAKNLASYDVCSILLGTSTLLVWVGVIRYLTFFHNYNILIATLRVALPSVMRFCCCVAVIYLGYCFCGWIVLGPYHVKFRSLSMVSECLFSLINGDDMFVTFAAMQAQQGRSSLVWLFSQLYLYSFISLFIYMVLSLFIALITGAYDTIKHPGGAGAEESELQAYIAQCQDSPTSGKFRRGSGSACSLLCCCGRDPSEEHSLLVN
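Tet-induced TRPML1-DL cells loaded with Ca8 no-wash calcium dye were read kinetically on FDSS. Compound addition was followed by EC80 agonist 54-4 (4 uM final); inhibition was read over 110 s.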
DRD3 antagonist – D3 dopamine receptor (human) antagonism | P35462 | D3R cells, DiscoveRx beta-arrestin luminescence, antagonist mode; stronger effect = lower value | max response, negative = inhibition, % | 360,000 compounds, 2.5% hits | AID 652054; in the data active means max response below about -50%; inconclusive means no clear call, values can overlap the other calls; further: on the % scale 0 is the no-effect control and ±100 the full control effect
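Cells expressing the human receptor were seeded at 1500 cells/well, incubated overnight at 37 degrees C in 5% CO2, then exposed to library compounds with dopamine controls for 90 minutes at 37 degrees C before luminescent detection.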
TRPML1 agonist – agonists of human TRPML1 channel; activation, % (concentration not given with the values); 410,000 compounds, 0.12% hits; TRPML1-expressing cells, Ca2+ dye fluorescence, FDSS; Q9GZU1; AID 624414; in the data active means activation above about 50%; inconclusive means mostly about 30% to 49%; further: 0% is about no effect
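Kinetic FDSS Ca2+ read in Tet-induced TRPML1-DL cells (ABD Ca8 dye plus quencher, 45-90 min RT loading): baseline, then compound, then 110 s agonist window; EC80 agonist 54-4 at 4uM final added afterwards for a 110 s antagonist window.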
Active calls of the source: *; ? = inconclusive; · = no result given; ! = not active in a repeat.

SMILES	DRD3 agonist	TRPML1 inh	DRD3 antagonist	TRPML1 agonist
CCC(C)Sc1oc(-c2ccco2)nc1S(=O)(=O)c1ccc(C)cc1 (stereo not given)	0.3	33.9	·	3.9
CSc1nnc(NC(=O)c2ccc(S(=O)(=O)N3CCOCC3)cc2)s1	1.8	10.4	-59.2*	0.7
Cc1ccccc1C(=O)N/N=C/c1cccc2ccccc12	-0.7	·	-3.8	·
CCN(CCCNC(=O)c1cc2c(-c3cccc(OC)c3)nn(C)c2s1)Cc1ccccc1	-19.8	20.1	-53.9*	0.5
Cc1sc2cc3c(c(C(=O)c4ccccc4)[n+]2c1C)-c1cccc2cccc-3c12	-23.1	-2.5	-1.7	0.0
OC(CN1CCN(c2cccc(Cl)c2)CC1)C(c1ccccc1)c1ccccc1 (stereo not given)	-10.3	3.5	-72.5*	-0.4
CCc1nc2ccccc2c(C(=O)OCC(=O)Nc2cccc(S(=O)(=O)NC3=NCCCCC3)c2)c1C	44.8*	-7.3	91.5	3.5
Cc1ccc2c(c1)c1c(c(=O)n(-c3ccccc3C)c(=O)n1Cc1cccc(F)c1)n2C	-2.9	-3.8	·	2.3
COc1ccc(-n2nnnc2C(c2cccc(OC)c2OC)N2CCN(C/C=C/c3ccccc3)CC2)cc1 (stereo not given)	-8.8	·	-85.8*	-0.3
O=S1(=O)C=C(Sc2nc3ccccc3s2)c2ccccc21	-9.1	-9.9	-97.7*	3.2
C=CS(=O)(=O)c1c2cc(OC)ccc2nc2ccc(OC)cc12	-23.4	-8.4	-82.6*	8.4
O=C(CSc1ncc(-c2ccc(F)cc2)[nH]1)N1CCCCC1	-1.2	6.0	-58.9*	-0.6
CC(=O)NC(C)(c1ccccc1)c1nc(-c2cncnc2)cs1 (stereo not given)	-14.5	-4.4	-59.6*	0.6
O=C(NNC1CCN(Cc2ccccc2)CC1)c1ccccc1	-7.4	-1.4	-14.3	-0.3
CC(C)(C)n1ncc2c(=O)n(Cc3ccc(Cl)cc3C(F)(F)F)cnc21	·	-2.1	·	0.8
Cc1c(C(=O)OCC(C)C)[nH]c2c1C(=O)CC(c1ccco1)C2 (stereo not given)	-11.3	50.3	-53.3*	1.6
CC1=CC(C)(C)N(C(=O)CN2C(=O)CCC2=O)c2ccc(C)cc21	2.7	4.5	-9.4	0.3
Cc1ccc(C(C[N+](=O)[O-])c2c(C)[nH]n(-c3ccccc3)c2=O)cc1 (stereo not given)	-36.1	-15.4	-63.5*	1.6
O=C1CC2(CCCCC2)CC(=O)N1CCc1ccccc1	6.2	3.5	1.3	4.1
CSc1ccc(OC2(C)CCN(Cc3ccc(OC(F)(F)F)cc3)C2)cc1 (stereo not given)	-7.3	·	-24.8	-0.1
CCCCCc1cc(=O)oc2c(C(CCN3CCCC(C)C3)c3ccc(N(C)C)cc3)c(OC)cc(OC)c12 (stereo not given)	-63.7	-19.5	-19.6	0.2
Cc1ccc(S(=O)(=O)Nc2cc(C(=O)NCCN3CCCC3)ccc2N2CCCCC2)cc1	-25.7	64.2	-51.1*	-0.4
CC(C)(C)c1ccc(OCCN2CCCC2)cc1	-20.4	5.0	-93.5*	0.4
Cn1c(=N)n(CC(=O)O)c2ccccc21	-3.8	-16.2	-61.7*	1.5
COc1ccc(N2C(=O)C3ON(C4SC(=S)N(C)C4(C)C)C(c4ccc(Cl)cc4)C3C2=O)cc1 (stereo not given)	0.7	-18.9	2.7	1.3
SMILES	DRD3 agonist	TRPML1 inh	DRD3 antagonist	TRPML1 agonist
CCOC(=O)C1=C(C)N(Cc2ccccc2)C(=O)NC1c1ccccc1OS(=O)(=O)c1ccccc1[N+](=O)[O-] (stereo not given)	45.6*	5.0	0.0	-0.7
COc1ccc(-c2cnc(C(O)c3ccc(CN4CCCCC4)cc3)[nH]2)cc1 (stereo not given)	-14.0	·	?	-0.5
OCC[C@@H]1C[C@H](O)[C@@H](O)[C@@]2(Cc3ccccc3CCO2)O1	-1.7	7.6	0.0	-0.1
COc1ccc(-[n+]2c(C)cc(/C=C3\Sc4ccccc4N3C)cc2C)cc1	-8.5	2.4	-21.8	69.0*
CC(C)COc1ccc(C(=O)CCN2CCCCC2)cc1	-18.1	6.1	-16.2	4.8
Cc1onc(-c2ccccc2)c1C(=O)NNC(=S)NC(=O)c1ccc(Cl)cc1Cl	5.3	17.7	-21.5	91.1*
Cn1c(=O)c(Nc2ccc(Cl)cc2)c2c3c(cccc31)C(=O)c1ccccc1-2	-15.7	-12.8	?	?
CN(C)c1ccc(CNC(=O)c2ccc3nc(CCc4ccccc4)oc3c2)cc1	47.6*	11.6	·	1.4
COc1ccc(Cl)cc1NC(=O)Cn1c2ncccc2c(=O)n1-c1ccc(C)c(C)c1	9.8	-13.9	·	0.4
COc1ccc2[nH]c3c(c2c1)CNCC3	4.5	-2.1	19.1	0.1
CCc1nnc(NS(=O)(=O)c2ccc(NC(=S)NC(=O)/C=C/c3ccc(C(C)C)cc3)cc2)s1	-6.2	-4.5	-128.9*	1.2
Cc1nn(Cc2ccccc2Cl)c2sc(C(=O)Nc3nccs3)cc12	31.8*	-10.6	-9.1	1.9
CCOc1ccc(NC(=O)c2cc3ccccc3cc2OC)cc1	4.8	47.2	20.2	0.4
COc1ccc(N2CCN(C(c3ccccc3)c3sc4nc(-c5ccco5)nn4c3O)CC2)cc1 (stereo not given)	-14.7	-5.8	·	0.9
O=C(Cc1ccccc1F)Nc1ccccc1N1CCCC1	-3.4	8.5	0.2	0.7
O=C(COC(=O)c1ccccc1NCCO)NCCC1=CCCCC1	-14.7	-0.7	-63.7*	-0.4
CC(C)NC(=O)c1ccc2c3n(nc2c1)-c1ccc(Cl)cc1CO3	30.9*	-8.6	5.4	-0.2
COC(=O)C1=C(C)N(Cc2ccccc2)C(=NCC(C)C)N[C@H]1c1ccccc1	7.9	7.0	-2.6	7.9
O=C(Nc1ccc(C2=CN(Cc3ccccc3)CCC2=O)cc1)OCc1ccccc1	51.7*	-9.3	31.1	-0.5
COc1cc(OCc2ccccc2)c(OC)c(OCc2ccccc2)c1	39.8*	68.2	28.2	-0.8
Cn1nnnc1SCC(=O)Nc1nc(-c2ccccc2)c(-c2ccccc2)o1	-6.9	13.1	-52.6*	0.3
CCCN(CC(=O)Nc1ccc(Cl)cc1Cl)C(=O)CC(NC(C)=O)c1ccccc1 (stereo not given)	-39.6	-8.7	?	0.4
CNc1ccc(C=C2C=Cc3ccccc32)cc1	-1.1	13.2	-25.2	-0.2
COc1cc(CN2CCc3ccc(NC(=O)CCc4ccccc4OC)cc3C2)ccc1O	-14.2	-1.2	-61.8*	-0.3
Cc1cc2oc(=O)cc(CN3CCC(C)CC3)c2c(C)c1Cl	0.1	17.9	20.6	-0.1
COc1ccccc1/C=C/c1nc2ccccc2s1	·	·	·	-0.6
O=S1(=O)N=C(N2CCN(Cc3ccc4c(c3)OCO4)CC2)c2ccccc21	-18.1	8.2	-80.8*	0.4
CC(C)=CCN1CCN(CCC2=C(C)CCCC2(C)C)CC1CCO (stereo not given)	-14.4	-1.7	-90.2*	0.7
O=C(Nc1c(-c2ccccc2)[nH][nH]c1=O)c1ccc2c(c1)OCO2	-3.0	·	-11.5	·
Cc1ccccc1S(=O)Cc1ccc(C(=O)NC2CCN(Cc3ccccc3)CC2)o1 (stereo not given)	-22.9	6.1	-21.9	0.3
